In PubChem BioAssay AID504682 (Southern Research Specialized Biocontainment Screening …, 2011):
Measured potencies and affinities stand elsewhere. Activity calls are given as the source filed them. No rule for the calls is given here.

Assay: cytotoxicity control, cell-based, set 2 (AID 504682)

| Structure (SMILES) | outcome |
| --- | --- |
| CC[N+](C)(CC)CCCCOc1ccc2c(c1)C(=O)c1cc(OCCCC[N+](C)(CC)CC)ccc1-2 | inactive |
| CCOC(=O)COn1c2c(c3c4no[n+]([O-])c4ccc31)CCCC2 | inactive |
| Cc1c[nH]c(=S)[nH]c1=O | inactive |
| COC(=O)c1ccc(CNc2c(N3CCCC3)c(=O)c2=O)cc1 | inactive |
| COC(=O)C1CC(=O)N(c2ccc(OCc3ccccc3Cl)cc2)C1 (centres undefined) | inactive |
| O=C(CSc1nccc(=O)[nH]1)Nc1ccc(Oc2ccccc2)cc1 | inactive |
| Cc1nc(SCC(N)=O)[nH]c(=O)c1C | inactive |
| O=C(CSc1nccc(=O)[nH]1)Nc1ccc(N2CCOCC2)cc1 | inactive |
| CC(=NCc1ccc2c(c1)OCO2)C1=C(O)c2ccccc2C1=O | inactive |
| Cc1ccc(NC(=O)COC(=O)CCc2c[nH]c3ccccc23)cc1[N+](=O)[O-] | inactive |
| COC(=O)C(C)Oc1ccc(Cc2ncc(C(F)(F)F)cc2Cl)cc1 (centres undefined) | inactive |
| Cc1nc(SCC(=O)NC2CCCCC2)[nH]c(=O)c1C | inactive |
| CCn1c2ccccc2c2cc(NC(=O)CSc3nc(C)cc(=O)[nH]3)ccc21 | inactive |
| Cc1nc(SCc2ccccc2Cl)[nH]c(=O)c1C | inactive |
| Cc1nc(SCC(=O)N(C)c2ccccc2)[nH]c(=O)c1C | inactive |
| O=c1[nH]c(=S)[nH]c2ccccc12 | inactive |
| O=C(/C=C/c1ccccc1)N1CCN(CCN2C(=O)c3cccc4cccc(c34)C2=O)CC1 | inactive |
| O=C(CSc1nc2ccccc2c(=O)[nH]1)NCc1ccc(Cl)cc1 | inactive |
| CCSc1nc(C)c(C)c(=O)[nH]1 | inactive |
| Cc1cc(=O)[nH]c(=S)[nH]1 | inactive |

| Structure (SMILES) | outcome |
| --- | --- |
| COc1cc(NC(=O)C/C(C)=N/NC(=O)c2ccccn2)c(OC)cc1Cl | inactive |
| Cc1[nH]c(=S)[nH]c(=O)c1C | inactive |
| CN(C(=O)CSc1nc2ccccc2c(=O)[nH]1)C1CCCCC1 | inactive |
| CCc1ccc(/C=C2/C(=O)N(C)C(=S)N2CC(=O)OC)s1 | inactive |
| COC(=O)CCc1nc2c(C#N)c(-c3ccc(Cl)cc3)ccn2n1 | inactive |
| Cc1cc(=O)[nH]c(SCC(=O)Nc2ccccc2)n1 | inactive |
| O=C1C(Br)=Cc2cccc3cccc1c23 | inactive |
| CCOC(=O)CNC(=O)[C@H](Cc1ccccc1)NC(=O)OCc1ccccc1 | inactive |
| O=C(CSc1ccccn1)NC1CCCCC1 | inactive |
| CCOC(=O)COc1ccc(/C=C2\NC(=S)N(CC)C2=O)cc1 | inactive |
| O=C(CSc1nc2ccccc2c(=O)[nH]1)NC1CCCCC1 | inactive |
| COC(=O)C(C)Oc1ccc(-c2nccc(-c3ccccn3)n2)cc1 (centres undefined) | inactive |
| O=C(CSc1nc(O)cc(=O)[nH]1)Nc1ccccc1 | inactive |
| CCOC(=O)C(C)Sc1ncnc2c1nnn2-c1ccc(F)cc1 (centres undefined) | inactive |
| O=C(CSc1ncccn1)NC1CCCCC1 | inactive |
| CCOC(=O)CSc1nc(C)c(C)c(=O)[nH]1 | inactive |
| Cc1ccc(NC(=O)C2C3/C=C\CCCCC32)cc1C (centres undefined) | inactive |
| CCSc1nc2ccccc2c(=O)[nH]1 | inactive |
| CCOC1OC(=O)C(Cl)=C1Nc1ccccc1C (centres undefined) | inactive |
